# Activity calls are given as the source filed them.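 The calls were made as follows: active = blocks over 60% of fluorescent estradiol binding at 10 µM; inactive = the rest.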
# Biological target: G-protein coupled estrogen receptor 1 (Homo sapiens) (UniProt Q99527)
# Assay: GPR30 competitive binders vs fluorescent estrogen, primary screen, cell-based, Cos7 GPR30-GFP, flow cytometry, 10 µM (AID 1212)
# Settings: fluorescent estrogen competition, at 10 µM; active compounds read high
SMILES,inhibition,outcome
COc1cc([N+](=O)[O-])cc2c1N[C@@H](c1ccc(C(=O)O)cc1)[C@H]1CC=C[C@@H]21,91% (active),
CC(=O)c1ccc(N2Cc3ccccc3C2)cc1,,inactive
CCOC(=O)COc1cc2oc(=O)c3c(c2cc1CC)CCCC3,,inactive
CC1(C)CC(=O)c2cn(-c3ccc(Cl)cc3)c(=N)c(C#N)c2C1,,inactive
CCOc1ccc(NS(=O)(=O)c2ccc3c(c2)[C@H]2C=CC[C@H]2[C@@H](c2cccc([N+](=O)[O-])c2)N3)cc1,20% (inactive),
O=c1oc2cc(O)c(Cl)cc2c2c1CCCC2,,inactive
CC1=CC(C)C2(CO)COC(c3ccccc3O)C1C2C (configuration not stated),,inactive
CCOc1ccc(NS(=O)(=O)c2ccc3c(c2)[C@H]2C=CC[C@H]2[C@@H](c2ccc([N+](=O)[O-])cc2)N3)cc1,55% (inactive),
CCCc1cc(=O)oc2c(C)c(OC3CCCCC3=O)ccc12 (configuration not stated),,inactive
COc1ccc2c(c1)c1c3n2CCNC3CCC1 (configuration not stated),,inactive
O=c1oc2cc(O)ccc2c2c1CCC2,,inactive
Cc1nn(-c2ccccc2)c2sc(C#N)c(N)c12,58% (inactive),
CC(=O)Oc1ccc2c(c1)CCC1C2C(O)CC2(C)C(=O)CCC12 (configuration not stated),,inactive
CCCCc1cc2c(=O)c(-c3ccccn3)coc2cc1O,3% (inactive),
CCCCCCc1cc2c3c(c(=O)oc2cc1OCC(N)=O)CCC3,,inactive
CC(=O)c1ccc2c(c1)C1C=CCC1C(c1cccc([N+](=O)[O-])c1)N2 (configuration not stated),64% (active),
CCCc1c(C(=O)OCC)[nH]c2c1C(=O)CC(c1ccccc1)C2 (configuration not stated),,inactive

# Source: PubChem BioAssay AID1212 (NMMLSC, 2008)
